# Screens (PubChem BioAssay)
# Only some compounds are listed: those with a hit (about 12% of all), similar ones and a draw of the others.
# JMJD2A Tudor – blocks the human JMJD2A Tudor domain; O75164; AlphaScreen JMJD2A-Tudor / H3K4me3 peptide binding; Potency, µM (highest dose often 114 µM), most hits filed as inhibitors; 390,000 tested, 4.4% active; AID 504339; also: nearly all actives have a fitted effect of over 50% in size
# G9a block – G9a (human) methyltransferase inhibition. Q96KQ7. G9a H3K9 monomethylation, AlphaScreen, 2 h. Potency, µM (series often up to 102 µM), usual class: inhibitors. 350,000 tested, 8.8% active. AID 504332; also: nearly all actives have a fitted effect of over 75% in size
# Target sequence (Q96KQ7 913-1193 limits assumed): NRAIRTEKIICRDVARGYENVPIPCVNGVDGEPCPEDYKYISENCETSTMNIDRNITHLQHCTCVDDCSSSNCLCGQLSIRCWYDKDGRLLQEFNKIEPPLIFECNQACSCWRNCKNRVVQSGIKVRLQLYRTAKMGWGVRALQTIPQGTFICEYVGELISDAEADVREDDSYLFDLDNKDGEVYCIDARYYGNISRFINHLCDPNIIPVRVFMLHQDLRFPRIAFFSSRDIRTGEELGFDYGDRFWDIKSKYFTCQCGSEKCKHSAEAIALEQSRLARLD
#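 Enzyme 20 nM + cpd, 15 min RT; add b-H3K9 pep 500 nM / SAM 20 uM; 2 h RT; anti-H3K9me1 Ab 0.5 ug/mL + SA donor / anti-rabbit acceptor beads 20 ug/mL each, 10 min; AlphaScreen read.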
# TDP1 inh – inhibitors of human tyrosyl-DNA phosphodiesterase TDP1 | recombinant TDP1, AlphaScreen DNA substrate cleavage | Potency, µM (top dose mostly 130 µM), usual class: inhibitors | 350,000 tested, 0.28% active | Q9NUW8; also: nearly all actives have a fitted effect of over 40% in size
#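 Recombinant human Tdp1 (E. coli-expressed, 1 nM final) preincubated with compounds 15 min at room temperature, then 5'-biotin/3'-phosphotyrosine-FITC DNA substrate (15 nM final) added for 5 min. AlphaScreen beads (10 ug/ml final) added 10 min; cleavage lowers signal.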
# HP1b chromo inh – inhibitors of HP1-beta chromodomain binding to methylated histone tails; P83916; AlphaScreen HP1-beta / biotin-H3K9me3 peptide binding; Potency, µM (top dose mostly 114 µM), most hits filed as inhibitors; 390,000 tested, 0.56% active; also: nearly all actives have a fitted effect of over 70% in size
# Target sequence (P83916 whole entry, looked up): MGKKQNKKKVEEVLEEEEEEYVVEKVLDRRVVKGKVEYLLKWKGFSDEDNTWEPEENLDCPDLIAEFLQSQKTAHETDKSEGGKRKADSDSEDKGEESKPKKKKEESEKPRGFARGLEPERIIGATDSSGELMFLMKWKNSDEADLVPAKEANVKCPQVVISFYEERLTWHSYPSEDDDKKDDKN
#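 Compound inhibition of the preformed complex between 50 nM HP1-beta and 50 nM biotinylated H3K9me3 peptide was read by AlphaScreen. Buffer was PBS pH 7.4 with 0.01% Tween-20. Incubations ran 30 min at room temperature, with 10 ug/mL donor/acceptor beads.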
# BAZ2B block – blocks human BAZ2B | Q9UIF8 | AlphaScreen BAZ2B-H3K14Ac peptide displacement | Potency, µM (top dose mostly 114 µM), actives largely listed as inhibitors | 360,000 tested, 4.4% active | AID 504333; also: nearly all actives have a fitted effect of over 60% in size
#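 Complex of BAZ2B and biotin-H3K14Ac (50 nM apiece) forms over 30 min at RT, then faces library compounds up to 110 uM for another 30 min; AlphaScreen beads added, 20 min dark incubation, luminescence read.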
# Sfp PPTase inh – blocks B. subtilis Sfp PPTase activity; 310,000 tested, 3.5% active; Potency, µM, usual class: inhibitors; Biochemical Sfp PPTase activity, qHTS;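 also: the enzyme is Sfp with the accession as filed and its product quenches rhodamine fluorescence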
#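 Fluorescence-quenching assay: 15 nM Sfp-PPTase preincubated 15 min at room temperature with compound, then 5 uM rhodamine-CoA and 12.5 uM BHQ-2-labelled YbbR peptide added. Fluorescence (ex 525/em 598 nm) read at start and after 30 min; difference gives rate.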
# A number is an active result; 0 = inactive; ? = inconclusive; - = not tested or not shown; [ ] = dose if it differs, or a comment. Calls follow the shape of the dose curve; as a rule, active = well fitted curve in the direction sought with a large enough effect; inconclusive = small, poorly fitted or top-dose-only effect, or another doubt; inactive = no such curve, though single readings can be large; an effect the other way counts as inactive or inconclusive.
SMILES,JMJD2A Tudor,G9a block,TDP1 inh,HP1b chromo inh,BAZ2B block,Sfp PPTase inh
CCCCc1ccc(Nc2cc(C)nc(-n3nc(C)cc3C)n2)cc1,?,0,0,0,0,-
Cc1ccc(SCCC(=O)NNC(=O)c2ccccc2F)cc1,0,-,0,0,-,-
Clc1cccc(Cl)c1/C=N\Nc1nccs1,0,0[12.7 µM],0,0,0,0
COc1ccccc1C1c2[nH]c3ccccc3c2CCN1Cc1cnc(C)s1 (stereo not given),0[11.4 µM],0,0,0,0,0
CCCCCCCCCCCCCCCCOCC(CO)OC(C)=O (stereo not given),-,0,0,-,-,0
O=C(N/N=C\C=C\c1ccco1)c1cc(-c2ccc3ccccc3c2)n[nH]1,0,32µM,0,0,0,0
Cc1cc(C)c(/C=C/c2onc(C)c2S(=O)(=O)N2CCC(C(=O)NCc3ccco3)CC2)c(C)c1,0,0,0,0,0,-
O=[N+]([O-])C(=C1Nc2ccccc2N1)/C(Cl)=C(/Cl)Br,18µM,7.9µM,0,?,?,0
COc1cc(/C=N/Nc2nnc3c(n2)[nH]c2ccccc23)ccc1O,?,?,?,0,0,56.2µM
C#CCOCCOCCOCCNc1nc(N2CCN(C(=O)[C@H](CCCN=C(N)N)n3cc(C(N)[C@@H](C)CC)nn3)CC2)nc(N2CCN(C(=O)[C@H](CCC(=O)O)n3cc([C@@H](N)CCCCN)nn3)CC2)n1 (stereo not given in full),89µM,-,0,0,-,-
Cc1csc(NC(=O)CSCC(=O)Nc2ccccc2)n1,?,0,0,0,0,0
O=C(CN(CCc1ccccc1)S(=O)(=O)c1ccccc1)NCc1ccc(Cl)cc1,0,0,0[12.3 µM],0,0,-
Cc1c(Cl)cccc1NC(=S)N(Cc1cccnc1)Cc1ccccc1Cl,0,0,0,0,0,0
Clc1ncc(CN2CCN(c3ccccc3)CC2)s1,0,0,0,0,0,0
Cc1nc2c(C)cccn2c1/C(O)=C1\C(=O)C(=O)N(CCN(C)C)C1c1cccs1 (stereo not given),0,-,-,0,-,-
O=C(Nc1ncc(Br)s1)C(Cc1ccccc1)n1cccc1 (stereo not given),?,45µM,0,0,45µM,0
CN(C)c1ccc(C(=S)N2CCN(S(=O)(=O)c3ccccc3)CC2)cc1,0,13µM,0,0,?,0
O=C1c2ccccc2NC(c2ccccc2)N1Cc1ccco1 (stereo not given),0,0,0,0,-,0
COc1ccc(-c2nnc(C3CCN(S(=O)(=O)c4ccc(C)c(C)c4)CC3)o2)cc1,0,0,0,0,0,-
CSc1ccc(N=Nc2c(C)[nH]n(C)c2=O)cc1,25µM,11µM,0,45µM,18µM,0
COc1cccc(Nc2sc(C(=O)c3ccc(Cl)cc3)c(N)c2C(=O)NCCc2ccc(OC)c(OC)c2)c1,?,10µM,0,0,?,-
COC(=O)c1ccc(NC(=O)c2nc(-c3ccc(Cl)cc3)n3c2CCCCC3)cc1,0,?,0,0,?,-
COc1ccc(Cl)cc1NC(=O)CSc1nc(NS(=O)(=O)c2ccccc2)cc(=O)[nH]1,?,71µM,0[0.0935 µM],0,0,0
O=C(N/N=C/c1cc(Cl)ccc1O)c1ccccc1Br,79µM,0,0,0,?,0
CCOc1ccccc1/C=N/NC(=O)c1cccc(S(=O)(=O)N(CC)CC)c1,0,0,0,0,0,0
SMILES,JMJD2A Tudor,G9a block,TDP1 inh,HP1b chromo inh,BAZ2B block,Sfp PPTase inh
Cc1cc(C)n2c(Nc3ccc4c(c3)OCCO4)c(-c3ccco3)nc2n1,-,50µM,0,-,?,0
COCCn1nnnc1C(c1cc2cc(C)cc(C)c2[nH]c1=O)N1CCN(c2ccccc2F)CC1 (stereo not given),0,3.16µM,0,0,0,12.6µM
O=C(NNC(=S)Nc1ccccc1)c1cc(-c2cccnc2)nc2ccccc12,0,16µM,0,0,0,0
Cc1ccc(CN(C)C(=O)C2CCC(=O)N(CC3CCCCC3)C2)o1 (stereo not given),0,-,0,0,0,0
CCn1c(CC(=O)Nc2ccc(C)cc2)n[nH]c1=S,3.55µM,5.01µM,-,0,?,0
O=C1/C(=C/c2ccccc2)SC(=S)N1N1C(=O)C2CC2C1=O (stereo not given),0,25µM,0,0,0,0
